# Source: PubChem BioAssay (Tox21)
# Inconclusive results are not listed. A call without a number means that no potency is given here. More than one record can exist for a structure, and the calls need not agree. The source made the active and inactive calls. Unless noted, the call rests on the fitted dose curve; in most records, active means well fitted curve in the direction sought with a large enough effect in the repeat runs; inconclusive means weak or mixed curves; inactive means no such curve, though single readings can be large; an effect the other way counts as inactive or inconclusive.
# What was measured:
# [1] = qHTS assay to identify small molecule antagonists of the androgen receptor (AR) signaling pathway using the MDA cell line in the presence of 0.5 nM R1881 - cell viability counter screen (AID 1259242); conditions: MDA-kb2 viability, CellTiter-Fluor protease fluorescence, 16 h; series mostly up to 92.4 µM; further: nearly all actives have a fitted effect of over 45% in size; further: potency means the concentration at half of the fitted maximal effect
# How it was run: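 qHTS format. MDA-kb2 (MMTV-luc, AR/GR responsive) + cpd + 0.5 nM R1881 final, 16 hr 37C/0% CO2 → CellTiter-Fluor 30 min → fluorescence intensity.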
# [2] = target: Estrogen receptor (Homo sapiens) (UniProt P03372); test: qHTS assay to identify small molecule antagonists of the estrogen receptor alpha (ER-alpha) signaling pathway using the BG1 cell line in the presence of 0.1 nM 17-beta-estradiol (AID 1259244); conditions: VM7Luc4E2 (BG1) ERE-luciferase, antagonist mode, 0.1 nM E2, 22 h; series mostly up to 92.4 µM; further: nearly all actives have a fitted effect of over 50% in size; further: potency means the concentration at half of the fitted maximal effect
# How it was run: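 Reporter is a stably transfected luciferase under four estrogen responsive elements in VM7Luc4E2 cells expressing native full-length ER-alpha; inhibition of 0.1 nM (final) 17beta-estradiol-driven signal over 22 h is read by luminescence.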
# [3] = qHTS assay to identify small molecule HDAC inhibitors (AID 1259364); conditions: HCT-116 HDAC-Glo I/II luminescence, 2 h; series mostly up to 92.4 µM;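 further: wild-type HCT-116 cells with endogenous class I/II HDAC activity; top concentration of the series differs between compounds; nearly all actives have a fitted effect of over 45% in size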
# How it was run: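 Quantitative high-throughput format: overnight-seeded HCT-116 cells got compounds for 2 hr at 37C; HDAC-Glo I/II reagent added, 30 min RT, luminescence measured.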
# [4] = qHTS assay to identify small molecule HDAC inhibitors - cell viability counter screen (AID 1259365); conditions: HCT-116 viability, CellTiter-Glo ATP luminescence, 2 h; series mostly up to 92.4 µM; further: nearly all actives have a fitted effect of over 50% in size
# How it was run: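 Following a 2hr exposure of overnight-plated wild-type HCT-116 cells to DMSO-delivered compounds, CellTiter-Glo was added and luminescence recorded after 30min at room temperature.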
# [5] = qHTS assay to identify small molecule agonists of the sonic hedgehog signaling (Shh) pathway - cell viability counter screen (AID 1259366); conditions: NIH/3T3 Gli1-Luc viability, CellTiter-Fluor, 24 h; series mostly up to 92.4 µM; further: potency means the concentration at half of the fitted maximal effect; nearly all actives have a fitted effect of over 50% in size
# How it was run: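 After a 4hr attachment at 37C, NIH/3T3 cells bearing an integrated Gli1-driven luciferase reporter were dosed with compounds. Treatment lasted 24hr, with the final hour including CellTiter-Fluor for a fluorescence viability measurement.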
# [6] = qHTS assay to identify small molecule antagonists of the sonic hedgehog signaling (Shh) pathway - cell viability counter screen (AID 1259367); conditions: NIH/3T3 Gli1-Luc viability, CellTiter-Fluor, 24 h; series mostly up to 42.5 µM; further: nearly all actives have a fitted effect of over 55% in size; further: potency means the concentration at half of the fitted maximal effect
# How it was run: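 CellTiter-Fluor signal in conditioned medium-stimulated 3T3 Gli1-Luc cells, 23 hr compound exposure, 37C.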
# [7] = qHTS assay to identify small molecule agonists of the sonic hedgehog signaling (Shh) pathway (AID 1259368; calls by dose curve;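 further: NIH/3T3-derived 3T3Gli1-Luc cells carrying a stable Gli1-driven firefly luciferase reporter; nearly all actives have a fitted effect of over 15% in size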); conditions: NIH/3T3 Gli1-Luc reporter, luciferase, 24 h; series mostly up to 92.4 µM
# How it was run: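 Quantitative high-throughput format using a Gli1-driven firefly luciferase reporter line derived from NIH/3T3 cells. After a 24 hr compound treatment at 37 C and 5% CO2, luminescence reported Gli1 response element activity.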
# [8] = qHTS assay to identify small molecule antagonists of the sonic hedgehog signaling (Shh) pathway (AID 1259369; calls by dose curve; further: potency means the concentration at half of the fitted maximal effect; nearly all actives have a fitted effect of over 45% in size); conditions: NIH/3T3 Gli1-Luc reporter, Shh antagonist, luminescence 24 h; series mostly up to 92.4 µM
# How it was run: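 Stable Gli1-Luc reporter NIH/3T3 clone; quantitative HTS in stimulated mode with conditioned medium. Luminescence measured after 24hr compound treatment at 37 C.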
# [9] = target: Estrogen receptor beta (Homo sapiens) (UniProt Q92731); test: qHTS assay to identify small molecule agonists of the estrogen receptor beta (ER-beta) signaling pathway (AID 1259377; active means well fitted activation curve with a large enough effect in the signal ratio in the repeat runs, not every such curve was filed as active; the % refers to the signal ratio); conditions: ER-beta-UAS-bla HEK293T, beta-lactamase FRET ratio, 16 h; series mostly up to 92.4 µM
# How it was run: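 In HEK293T cells bearing a UAS-beta-lactamase reporter under ER-beta control, DMSO-delivered compounds were incubated for 16 hr at 37C. Activity was detected as fluorescence 2 hours after LiveBLAzer B/G FRET substrate addition.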
# [10] = target: Estrogen receptor beta (Homo sapiens) (UniProt Q92731); test: qHTS assay to identify small molecule antagonists of the estrogen receptor beta (ER-beta) signaling pathway (AID 1259378; active means well fitted inhibition curve with a large enough effect in the signal ratio in the repeat runs, not every such curve was filed as active; the % refers to the signal ratio; further: potency means the concentration at half of the fitted maximal effect); conditions: ER-beta-UAS-bla HEK293T, beta-lactamase FRET ratio, 16 h; series mostly up to 92.4 µM
# How it was run: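 Antagonist mode: compounds added to beta-lactamase reporter HEK293T ER-beta-UAS cells stimulated with E2 (1nM final), 16 hr at 37C. LiveBLAzer B/G FRET substrate, 2 hours room temperature, fluorescence read-out.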
# [11] = qHTS assay to identify small molecule agonists of the androgen receptor (AR) signaling pathway in the presence of an antagonist - cell viability counter screen (AID 1259379); conditions: MDA-kb2 viability, CellTiter-Fluor, 16 h; series mostly up to 92.4 µM; further: nearly all actives have a fitted effect of over 25% in size; further: potency means the concentration at half of the fitted maximal effect
# How it was run: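 Nilutamide-containing (3.0uM final) MDA-kb2 cultures, 3,000 cells/well, were treated with compounds across 15 concentrations. After 16 hr at 37C with no CO2, cell viability was determined by CellTiter-Fluor fluorescence in the luciferase assay wells.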
# [12] = qHTS assay to identify small molecule agonists of the estrogen receptor beta (ER-beta) signaling pathway - cell viability counter screen (AID 1259380); conditions: ER-beta-bla HEK293T viability, CellTiter-Glo luminescence, 16 h; series mostly up to 92.4 µM; further: potency means the concentration at half of the fitted maximal effect; nearly all actives have a fitted effect of over 30% in size
# How it was run: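 Steps: plate ER-beta-UAS-bla HEK293T cells, rest 6 hr; add compounds in DMSO; incubate 16 hr at 37C, 5% CO2; add FRET substrate 2 hr; add CellTiter-Glo, wait 30 min at room temperature; read luminescence.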
# [13] = qHTS assay to identify small molecule antagonists of the estrogen receptor beta (ER-beta) signaling pathway - cell viability counter screen (AID 1259382); conditions: ER-beta-UAS-bla HEK293T viability, CellTiter-Glo luminescence, 16 h; series mostly up to 92.4 µM; further: nearly all actives have a fitted effect of over 55% in size; further: potency means the concentration at half of the fitted maximal effect
# How it was run: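 Viability is scored by CellTiter-Glo luminescence (30 min, room temperature) in ER-beta-UAS-bla HEK293T wells already read for reporter fluorescence. Compound exposure lasts 16 hr at 37C alongside 1nM 17-beta-estradiol in charcoal-stripped serum medium.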
# [14] = target: Estrogen receptor (Homo sapiens) (UniProt P03372); test: qHTS assay to identify small molecule agonists of the estrogen receptor alpha (ER-alpha) signaling pathway in the presence of an antagonist (AID 1259383; calls by dose curve; further: top concentration of the series differs between compounds; nearly all actives have a fitted effect of over 15% in size); conditions: VM7Luc4E2 cells, ERE-luciferase, +ICI-182,780, 22 h; series mostly up to 92.4 µM
# How it was run: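 Readout was ERE-driven luciferase luminescence in VM7Luc4E2 cells, which express full-length ER-alpha endogenously. Compounds were tested at 15 concentrations for 22hr alongside 10.0nM ICI-182,780 (final concentration).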
# [15] = qHTS assay to identify small molecule agonists or antagonists of the thyroid stimulating hormone receptor (TSHR) signaling pathway - wild type cell line counter screen (AID 1259384; calls by dose curve); conditions: HEK293 wild type, cAMP HTRF counter-screen, stronger effect = higher value; series mostly up to 92.4 µM
# How it was run: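 Counter screen in untransfected Hek293: compounds (15-point titration, triplicate) plus phosphodiesterase inhibitor Ro20-1724 added after 18 h plating; 30 min RT. Intracellular cAMP via competitive d2/cryptate immunoassay, 1 h incubation.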
# [16] = target: Thyrotropin receptor (Homo sapiens) (UniProt P16473); test: qHTS assay to identify small molecule antagonists of the thyroid stimulating hormone receptor (TSHR) signaling pathway (AID 1259385; calls by dose curve; further: nearly all actives have a fitted effect of over 20% in size; further: potency means the concentration at half of the fitted maximal effect); conditions: TSHR-HEK293 cAMP HTRF, TSH-stimulated antagonist mode; series mostly up to 92.4 µM
# How it was run: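 Antagonist mode: compound-treated TSHR-expressing HEK293 cells were stimulated with 1.5 ng/mL TSH (final) in presence of Ro20-1724 for 30 min at RT. HTRF cAMP detection after 1 h; each compound tested at 15 concentrations, triplicate.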
# [17] = target: Androgen receptor (Homo sapiens) (UniProt P10275); test: qHTS assay to identify small molecule antagonists of the androgen receptor (AR) signaling pathway using the MDA cell line in the presence of 0.5 nM R1881 (AID 1259243); conditions: MDA-kb2 MMTV-luciferase, R1881 0.5 nM, 16 h; series mostly up to 92.4 µM; further: potency means the concentration at half of the fitted maximal effect; nearly all actives have a fitted effect of over 50% in size
# How it was run: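 Antagonist mode quantitative HTS in MDA-kb2 MMTV-luciferase cells, agonist R1881 at 0.5 nM final, 16 hr exposure at 37C and 0% CO2, luminescent detection.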
# [18] = qHTS assay to identify small molecule phospholipidosis (PLD) inducers (AID 1259344; active means well fitted curve in the direction sought with a large enough effect; an effect the other way counts as inactive or inconclusive); conditions: HepG2 phospholipidosis, LipidTOX Red imaging, 24 h; series mostly up to 38.3 µM
# How it was run: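 Accumulated phospholipid, stained red by LipidTOX during 24 h compound treatment of HepG2 cells at 37 C, is quantified from images as pit number and intensity, normalised per cell using Hoechst-stained nuclei.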
# [19] = target: Androgen receptor (Homo sapiens) (UniProt P10275); test: qHTS assay to identify small molecule agonists of the androgen receptor (AR) signaling pathway in the presence of an antagonist (AID 1259381; calls by dose curve; further: nearly all actives have a fitted effect of over 15% in size); conditions: MDA-kb2 MMTV-luciferase, AR agonist + nilutamide, 16 h; series mostly up to 92.4 µM
# How it was run: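 Reporter-gene luminescence from MDA-kb2 cells exposed 16hr at 37C (0% CO2) to 15-point compound titrations with 3.0uM final nilutamide as AR antagonist.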
# [20] = qHTS assay to identify small molecule antagonists of the estrogen receptor alpha (ER-alpha) signaling pathway using the BG1 cell line in the presence of 0.1 nM 17-beta-estradiol - cell viability counter screen (AID 1259241); conditions: VM7Luc4E2 (BG1) viability, CellTiter-Fluor protease, 22 h, 0.1 nM estradiol agonist added; series mostly up to 92.4 µM; further: nearly all actives have a fitted effect of over 40% in size
# How it was run: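 Measures cytotoxicity alongside the ER-alpha antagonist readout: VM7Luc4E2 cells, charcoal-stripped serum, 0.1 nM 17beta-estradiol final, 22 hr compound incubation at 37C, CellTiter-Fluor fluorescence.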
# Thyrotropin receptor (Homo sapiens), sequence (P16473 whole entry, looked up): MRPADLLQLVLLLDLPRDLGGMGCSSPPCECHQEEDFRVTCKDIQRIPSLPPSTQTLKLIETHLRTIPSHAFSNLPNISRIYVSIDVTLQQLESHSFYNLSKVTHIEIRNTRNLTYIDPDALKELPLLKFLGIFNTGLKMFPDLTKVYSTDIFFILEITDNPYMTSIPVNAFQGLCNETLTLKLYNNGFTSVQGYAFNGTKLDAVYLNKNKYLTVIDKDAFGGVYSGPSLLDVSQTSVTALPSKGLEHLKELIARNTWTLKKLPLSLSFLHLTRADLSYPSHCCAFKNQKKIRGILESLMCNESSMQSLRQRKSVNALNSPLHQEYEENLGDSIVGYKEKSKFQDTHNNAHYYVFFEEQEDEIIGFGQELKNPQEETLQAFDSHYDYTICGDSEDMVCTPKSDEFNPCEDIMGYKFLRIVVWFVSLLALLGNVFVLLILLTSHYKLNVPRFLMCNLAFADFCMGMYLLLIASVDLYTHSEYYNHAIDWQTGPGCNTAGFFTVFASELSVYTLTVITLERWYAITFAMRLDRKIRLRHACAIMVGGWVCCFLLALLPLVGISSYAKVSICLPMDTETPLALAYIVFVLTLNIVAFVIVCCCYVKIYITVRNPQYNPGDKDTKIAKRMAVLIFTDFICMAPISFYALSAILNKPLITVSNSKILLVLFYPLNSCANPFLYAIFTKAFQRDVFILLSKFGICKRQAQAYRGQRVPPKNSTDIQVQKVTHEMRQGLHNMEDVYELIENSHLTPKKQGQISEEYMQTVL
# Estrogen receptor (Homo sapiens), sequence (P03372 whole entry, looked up): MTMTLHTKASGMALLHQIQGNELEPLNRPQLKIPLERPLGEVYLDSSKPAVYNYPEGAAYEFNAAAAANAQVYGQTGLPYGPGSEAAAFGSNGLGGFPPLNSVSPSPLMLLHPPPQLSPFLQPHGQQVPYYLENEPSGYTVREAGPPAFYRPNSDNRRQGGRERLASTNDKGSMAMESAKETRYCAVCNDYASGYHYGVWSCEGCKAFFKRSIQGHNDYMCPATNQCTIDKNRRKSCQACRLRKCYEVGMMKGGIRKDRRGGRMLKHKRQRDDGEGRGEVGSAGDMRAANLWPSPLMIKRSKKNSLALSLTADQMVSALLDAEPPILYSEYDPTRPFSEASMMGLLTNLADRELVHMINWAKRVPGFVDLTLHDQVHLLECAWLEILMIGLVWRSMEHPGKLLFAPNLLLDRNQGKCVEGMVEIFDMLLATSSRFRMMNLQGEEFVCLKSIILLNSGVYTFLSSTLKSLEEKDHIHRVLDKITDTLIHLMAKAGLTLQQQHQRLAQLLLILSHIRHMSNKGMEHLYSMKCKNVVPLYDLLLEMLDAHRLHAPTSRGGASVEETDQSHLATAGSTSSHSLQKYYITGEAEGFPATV
# Androgen receptor (Homo sapiens), sequence (P10275 whole entry, looked up): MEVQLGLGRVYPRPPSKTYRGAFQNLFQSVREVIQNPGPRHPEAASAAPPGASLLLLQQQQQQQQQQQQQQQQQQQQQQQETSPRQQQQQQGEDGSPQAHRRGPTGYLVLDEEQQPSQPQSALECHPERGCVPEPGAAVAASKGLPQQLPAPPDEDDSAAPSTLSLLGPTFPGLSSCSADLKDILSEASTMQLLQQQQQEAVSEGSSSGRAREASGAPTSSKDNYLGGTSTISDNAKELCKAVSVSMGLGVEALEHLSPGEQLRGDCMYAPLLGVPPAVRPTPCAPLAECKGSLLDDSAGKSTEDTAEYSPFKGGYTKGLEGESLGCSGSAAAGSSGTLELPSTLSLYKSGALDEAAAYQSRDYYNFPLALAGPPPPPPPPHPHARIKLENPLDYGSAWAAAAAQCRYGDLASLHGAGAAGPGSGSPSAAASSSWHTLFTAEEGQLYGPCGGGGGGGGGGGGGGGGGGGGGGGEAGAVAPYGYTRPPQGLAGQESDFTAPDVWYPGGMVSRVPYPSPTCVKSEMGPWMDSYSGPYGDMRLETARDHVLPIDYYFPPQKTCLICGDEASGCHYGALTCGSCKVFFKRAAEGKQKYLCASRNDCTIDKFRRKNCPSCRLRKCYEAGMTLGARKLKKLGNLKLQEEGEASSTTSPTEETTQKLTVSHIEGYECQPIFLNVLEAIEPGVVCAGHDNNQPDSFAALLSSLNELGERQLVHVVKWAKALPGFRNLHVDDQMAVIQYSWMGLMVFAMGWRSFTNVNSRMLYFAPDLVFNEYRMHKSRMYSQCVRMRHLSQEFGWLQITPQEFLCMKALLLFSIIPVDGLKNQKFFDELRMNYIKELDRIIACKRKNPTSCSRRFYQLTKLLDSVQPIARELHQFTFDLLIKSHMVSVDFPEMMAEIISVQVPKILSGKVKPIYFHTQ
# Estrogen receptor beta (Homo sapiens), sequence (Q92731 whole entry, looked up): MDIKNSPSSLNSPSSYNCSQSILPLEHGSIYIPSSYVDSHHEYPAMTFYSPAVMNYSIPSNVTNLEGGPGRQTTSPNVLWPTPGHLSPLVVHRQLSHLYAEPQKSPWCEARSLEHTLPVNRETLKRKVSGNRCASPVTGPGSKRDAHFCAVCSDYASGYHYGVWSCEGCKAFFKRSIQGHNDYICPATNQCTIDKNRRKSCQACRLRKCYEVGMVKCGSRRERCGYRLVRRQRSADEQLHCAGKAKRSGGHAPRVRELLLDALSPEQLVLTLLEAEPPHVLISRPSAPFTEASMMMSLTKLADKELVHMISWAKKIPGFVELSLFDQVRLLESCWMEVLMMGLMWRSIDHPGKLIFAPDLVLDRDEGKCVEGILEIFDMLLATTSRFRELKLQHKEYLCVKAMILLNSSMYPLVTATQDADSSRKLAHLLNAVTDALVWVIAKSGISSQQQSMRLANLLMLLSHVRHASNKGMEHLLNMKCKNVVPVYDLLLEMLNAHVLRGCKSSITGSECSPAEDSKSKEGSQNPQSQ
compound,measurement,setting,value
Clc1ccccc1C(c1ccccc1)(c1ccccc1)n1ccnc1,Potency,[1],43.3 µM (active) and inactive
same,Potency,[2],24.3 µM (active) and inactive
same,Potency,[3],inactive
same,Potency,[4],inactive
same,Potency,[5],13.7 µM (active)
same,Potency,[6],13.7 µM (active)
same,Potency,[7],inactive
same,Potency,[8],13.3 µM (active)
same,Potency,[9],inactive
same,Potency,[10],8.41 µM (active)
same,Potency,[11],30.6 µM (active) and inactive
same,Potency,[12],17.2 µM (active)
same,Potency,[13],15.4 µM (active)
same,Potency,[14],inactive
same,outcome,[15],inactive
same,Potency,[16],54.5 µM (active)
CCCC(=O)OC[C@@H](OC(=O)CCC)[C@@H](OC(=O)CCC)[C@H](Cn1c2nc(=O)[nH]c(=O)c-2nc2cc(C)c(C)cc21)OC(=O)CCC,Potency,[17],16.8 µM (active)
same,Potency,[2],26.6 µM (active)
same,Potency,[18],inactive
same,Potency,[3],inactive
same,Potency,[4],inactive
same,Potency,[7],inactive
same,Potency,[8],2.37 µM (active)
same,Potency,[11],inactive
same,Potency,[12],16.8 µM (active)
same,Potency,[19],inactive
same,Potency,[13],inactive
same,Potency,[14],inactive
same,outcome,[15],inactive
same,Potency,[16],inactive
CC(C)n1nc(-c2cc3cc(O)ccc3[nH]2)c2c(N)ncnc21,Potency,[1],inactive
same,Potency,[2],0.376 µM (active)
same,Potency,[18],inactive
same,Potency,[3],inactive
same,Potency,[4],inactive
same,Potency,[5],0.841 µM (active)
same,Potency,[6],0.944 µM (active)
same,Potency,[7],inactive
same,Potency,[8],1.5 µM (active)
same,Potency,[12],0.211 µM (active)
same,outcome,[15],inactive
same,Potency,[16],inactive
CCOc1ccc2nc3cc(N)ccc3c(N)c2c1,Potency,[1],inactive
same,Potency,[2],inactive
same,Potency,[18],inactive
same,Potency,[3],inactive
same,Potency,[4],inactive
same,Potency,[7],inactive
same,Potency,[11],inactive
same,Potency,[14],inactive
CC(=O)N1CCN(c2ccc(OC[C@H]3CO[C@](Cn4ccnc4)(c4ccc(Cl)cc4Cl)O3)cc2)CC1,Potency,[1],61.1 µM (active)
same,Potency,[2],27.3 µM (active)
same,Potency,[3],inactive
same,Potency,[5],54.5 µM (active)
same,Potency,[6],27.3 µM (active)
same,Potency,[7],inactive
same,Potency,[8],3.06 µM (active)
same,Potency,[10],21.7 µM (active)
same,Potency,[11],54.5 µM (active)
same,Potency,[12],48.6 µM (active)
same,Potency,[13],30.6 µM (active)
same,Potency,[14],inactive
same,outcome,[15],inactive
CCN(CC)CCCC(C)Nc1c2ccc(Cl)cc2nc2ccc(OC)cc12 (centres undefined),Potency,[20],inactive
same,Potency,[6],inactive
same,Potency,[7],inactive
same,Potency,[8],29.8 µM (active)
same,Potency,[11],11.9 µM (active)
same,Potency,[12],6.68 µM (active)
CC(C)(C)CC(C)(C)c1ccc(O)c(Cc2ccc(Cl)cc2Cl)c1,Potency,[17],29.8 µM (active)
same,Potency,[2],33.5 µM (active)
same,Potency,[18],inactive
same,Potency,[3],inactive
same,Potency,[7],inactive
same,Potency,[12],11.9 µM (active)
same,Potency,[19],inactive
same,Potency,[13],29.8 µM (active)
same,Potency,[14],inactive
same,outcome,[15],inactive
